The entries come from a sample that favours hits as a whole.
Pf Dd2 growth: Plasmodium falciparum Dd2 growth inhibition. AID 1347417. actives 4.3% (n = 120,000). Potency, µM (series often up to 28.9 µM), without a hit: at the highest dose activity, negative = inhibition, actives largely listed as inhibitors. P. falciparum Dd2 growth, SYBR Green, 72 h; active = well fitted inhibition curve with a large enough effect;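 note: plate controls were DMSO vehicle for no effect and reference drug for full effect; nearly all actives have a fitted effect of over 65% in size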
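Readout: SYBR Green fluorescence, 485 nm excitation, 535 nm emission, after ~16 h lysis at 37C. Before that, Dd2-infected red cells (2.5% hematocrit) grew 72 h with compound, 29 uM top final concentration.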
* = called active by the depositor; i = inactive; [ ] = dose if it differs, or a comment. Potency is the fitted concentration of half-maximal effect.

SMILES	Pf Dd2 growth
O=C1NCCCc2[nH]c(-c3cnn(-c4cccc(F)c4)c3)nc21	-25.7%
NCc1ccccc1-c1cccc(Cl)c1	8.91µM*
COc1cccc(C(=O)N2CCC(c3nc(C4CCOC4)no3)CC2)c1 (centres undefined)	-2.0%
Cc1ccc(C)c(N2CCN(C(=O)c3noc4c3CCCCC4)CC2)c1	i
Cc1noc(C)c1C1CCCN1C(=O)Cc1nc(-c2cccnc2)n[nH]1 (centres undefined)	-6.7%
COc1ccccc1C(=O)N1CC2(C1)NC(=O)c1ccccc1O2	i
Cc1ccc(S(=O)(=O)c2cn(Cc3ccccc3)c3cc(N4CCCCC4)c(F)cc3c2=O)cc1	-23.4%
Cc1ccoc1C(=O)N1CCC(N2CCCC(C(=O)NCc3ccccc3)C2)CC1 (centres undefined)	-6.3%
Cn1cnc2ccc(Nc3ccccc3)nc2c1=O	i
O=C(c1cc[nH]c(=O)c1)N1C[C@@H](CO)[C@H](c2ccccn2)C1	-3.7%
COc1ccc(NC(=O)C(NC(=O)/C=C\c2ccc3c(c2)OCO3)c2ccccc2)cc1 (centres undefined)	10µM*
COc1ccc(-c2nc(-c3nnn4c3COC(c3ccc(C)cc3)C4)no2)cc1OC (centres undefined)	i
O=C([C@@H]1COCC(=O)N1Cc1ccccc1)N1CCN(Cc2ccc3c(c2)OCO3)CC1	31.3%
O=C(NCc1cccc(Br)c1)c1ccc(NC(=O)N2CCCCc3ccccc32)cc1	-3.1%
Cc1ccc(OCCn2cc(C(=O)c3cccs3)c3ccccc32)cc1	3.98µM*
CCC1=C(C(=O)OC)C(c2ccccc2)N2C(CC(=O)NCc3cccc(F)c3)=CSC2=N1 (centres undefined)	3.98µM*
COc1cccc(-c2cc(-c3c(C)noc3C)c3cncn3c2)c1	5.62µM*
Cc1cc(N2CCN(C)C3(CCNC(=O)CC3)C2)nc(N2CCCCC2)n1 (centres undefined)	-22.2%
Cc1noc(C)c1Cn1cc2c3c(cccc31)[C@H](CC(C)C)N[C@H](C(=O)O)C2	i
CCCNC(=O)O[C@@H]1CC[C@]2(C)C(CC[C@@H](O)[C@H]2CC(=O)NCc2ccc(F)cc2)[C@]1(C)CO (some centres undefined)	i
CCOC(=O)C1=C(CN2CCN(c3cc(C)ccc3C)CC2)NC(=O)NC1c1ccc(Cl)cc1 (centres undefined)	10µM*
CCc1cccc(NC(=O)N2CCC(OC3CCN(Cc4ccccc4)CC3)CC2)c1	-7.2%
Cc1cc(-c2cc3c(cn2)CN(CC2CCOCC2)CCN3)ccn1	-1.3%[44.1 µM]
O=C(c1ccc(Cl)cc1)N1CCC(OC2CCN(Cc3cccnc3)CC2)CC1	i
c1ccc(-c2noc(-c3cncnc3Nc3ccc4c(c3)OCO4)n2)cc1	5.62µM*
SMILES	Pf Dd2 growth
CSc1cccc(NC(=O)O[C@@H]2CC[C@]3(C)C(CC[C@@H](O)[C@H]3CC(=O)N3CCC[C@H]3CO)[C@]2(C)CO)c1 (some centres undefined)	-17.7%
CC(C)c1nnc(C2CN(C(=O)Cc3ccc(Br)cc3)CC23CCOCC3)o1 (centres undefined)	13.3%
CCN1c2cc(C(=O)Nc3ccc(C)cc3)ccc2C(=O)N2CCCCCC21 (centres undefined)	i
CCCCNCc1ccc(OCC(O)CN2CCSCC2)c(OC)c1 (centres undefined)	-28.6%
CCCNC(=O)N(C1CCOCC1)C1CCN(C(=O)c2ccc(CC)cc2)CC1	-17.3%
Cc1ccsc1C(=O)N1CCC2(CC1)NC(=O)N(c1cccc(Cl)c1)N2	i
C#CCSc1nc(-c2ccccc2)cc(-c2ccccc2)c1C#N	5.9%[0.594 µM]
CC1=Nc2cc(C(=O)NC3CCC(C)CC3)ccc2Sc2c(C)ccc(C)c21 (centres undefined)	11.2µM*
Cn1cnc(C(=O)NC2CCN(C(=O)N3CC4CC(C3)[C@H]3CCCC(=O)N3C4)CC2)c1 (some centres undefined)	i
Fc1ccccc1-c1noc(NCCc2ccc(Cl)cc2)n1	i
COCCn1c(=O)c2c(n1Cc1ccccc1)CN(C(=O)COc1ccccc1)CC2	i
Cc1ccccc1CN1CC[C@H](c2nnc(-c3cncn3C)o2)C1	-0.3%[44.1 µM]
O=C1NCCCCCCN(C(=O)c2ccco2)[C@H]2CCCC[C@@H]12	-1.5%
CCCC1=Nc2cc(C(=O)NC3CCCCC3)ccc2Sc2ccc(C)cc21	10µM*
COc1cc(NC(=O)NC[C@H]2O[C@@H](CO)[C@@H](O)[C@H]2N2CCC(C)CC2)cc(OC)c1	-10.7%
Cc1cccc(Cn2cc(S(=O)(=O)c3cccc(C)c3)c(=O)c3cc(F)c(N4CCOCC4)cc32)c1	-0.5%
COc1cc(CN2CCN(C)C(C(=O)O)C2)c(Cl)cc1OC(C)C (centres undefined)	8.4%
CCCCn1c(COc2cccc(OC)c2)nc2ccccc21	-13.0%
CN(Cc1ccccc1)C(=O)C[C@@H]1CCNC[C@@H]1Cc1cc(-c2ccc(F)cc2)on1	-16.8%[44.1 µM]
O=C(CCC1CCCC1)NC1CCN(C(=O)N2CC3CC(C2)[C@H]2CCCC(=O)N2C3)CC1 (some centres undefined)	i
CCOC(=O)c1c(C)oc2nc(C)nc(NCCc3ccc(OC)c(OC)c3)c12	-25.1%
Cc1ccc(C(=O)N2CCC[C@H]2c2nc(-c3ccccc3Cl)no2)cc1C	-24.6%
CN(C1CCc2nn(C)c(=O)n2CC1)S(=O)(=O)c1ccc2c(c1)CCCC2 (centres undefined)	i
Cc1cccc(-n2c(-c3ccco3)nc3c(cnn3-c3ccccc3C)c2=O)c1	i
CCCN(C(=O)c1cc2c(=O)[nH]c3ccc(C)cc3c2s1)c1ccc(CC)cc1	-13.8%

Screening results from PubChem.
